{
  "source": "the supplement of paper PMC11417369",
  "note": "Whole data set: some 25,000 sequences, median “ln(normalized median fluorescence intensity)” near 9.3, cut for the highest 2% near 10. The full list was thinned out, with the highest values kept by preference.",
  "data": [
    {"tested_on": "PF3D7_0420300 AP2 domain 1 (GST-tagged)", "assay": "gcPBM binding intensity (ln(normalized median fluorescence intensity)); higher = stronger DNA binding", "method_in_brief": "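Each value is the highest Masliner-normalised natural-log median intensity across replicate spots of either orientation of a probe. The probes were primer-extended double-stranded 36-bp intergenic genomic sequences on an Agilent 4 × 180k array, alongside negative controls, exposed for 1 h to GST-tagged P. falciparum DNA-binding domains expressed in E. coli. Bound protein was picked up with Alexa488 anti-GST antibody and scanned at 488 nm.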", "values": [
      {"sequence": "CATAAATACAGATATACACACATATATATATATATA [CACACA_site4528]", "gcPBM binding intensity (ln)": 9.45},
      {"sequence": "ATATAAGAAAAGCACACACACACAAAAAAAAAAAAA [CACACA_site2827]", "gcPBM binding intensity (ln)": 10.1},
      {"sequence": "GAAATGGGTAAACATACACACACACCGATATATATA [CACACA_site8610]", "gcPBM binding intensity (ln)": 9.93},
      {"sequence": "ACCTATTTCAAACACACACACACACTAACAAACATA [CACACA_site8233]", "gcPBM binding intensity (ln)": 10.3},
      {"sequence": "ATATATATATAATAAGTGCAAAAAAAAGAAAAAAAT", "gcPBM binding intensity (ln)": 9.74},
      {"sequence": "AAAAAAAAAAATATCACACACACATAAATATAAACA [CACACA_site7138]", "gcPBM binding intensity (ln)": 10.1},
      {"sequence": "AAAATTTTTAGTTATACACACAACATAGAAAATATT [CACACA_site328]", "gcPBM binding intensity (ln)": 9.47},
      {"sequence": "AAGGGAAAATAATAAAAGAAAAAGAAAAAAAAAAAA [CACACA_negctrl_site1518]", "gcPBM binding intensity (ln)": 9.21},
      {"sequence": "CACAATGGTTTATATACACACTGTTGCAAATTCTTC [CACACA_site5659]", "gcPBM binding intensity (ln)": 9.45},
      {"sequence": "TTTTGTTATATTCAATATTTATATATTATAAATATA [CACACA_negctrl_site1705]", "gcPBM binding intensity (ln)": 9.11},
      {"sequence": "AATAATATATTTAGGGGTACATAATAATATATTTTA [XGTACX_site8366]", "gcPBM binding intensity (ln)": 9.27},
      {"sequence": "ATGTATATGTCTATATGTACTTATATTTTATTTTTT [XGTACX_site5902]", "gcPBM binding intensity (ln)": 9.37},
      {"sequence": "GGATATAACAAACACACACACACATATATATATATT [CACACA_site4141]", "gcPBM binding intensity (ln)": 10.2},
      {"sequence": "TTTTTTTTTTTTGTCACACATATGGAATATATCTAT [CACACA_site5899]", "gcPBM binding intensity (ln)": 9.26},
      {"sequence": "AAAAAAAAAAGAAACACACACATATATATATAGAAT [CACACA_site1777]", "gcPBM binding intensity (ln)": 10.1},
      {"sequence": "TATACACCCAGACACACACACACACCCAAAAAAAAA [CACACA_site497]", "gcPBM binding intensity (ln)": 10},
      {"sequence": "TGTGGGAATAACCACACACACACACCCATATATATA [CACACA_site5876]", "gcPBM binding intensity (ln)": 10.1},
      {"sequence": "TCTTTTTTTACTTTCTTTTTTTTTTTTTTTTTTTTT [XGTACX_negctrl_site610]", "gcPBM binding intensity (ln)": 9.11},
      {"sequence": "TATATATATATAGGTTGTACATTTTGATGTTTACGT [XGTACX_site5503]", "gcPBM binding intensity (ln)": 9.42},
      {"sequence": "ATGGGACATATATATACACACATATATATATATATA [CACACA_site1202]", "gcPBM binding intensity (ln)": 9.46},
      {"sequence": "TTGTGTTTTATTATTTTATTATTACTATTATAATGT [GTGCAC_negctrl_site484]", "gcPBM binding intensity (ln)": 9.62},
      {"sequence": "CACACTAAAAGACACACACACACACGCATATAAATA [CACACA_site7874]", "gcPBM binding intensity (ln)": 10.2},
      {"sequence": "TTTTTTTTTTTTTTTTTTTTCTTCATTTAATTTATA [GTGCAC_negctrl_site17]", "gcPBM binding intensity (ln)": 8.31},
      {"sequence": "ATATATATATATCACGCACACACGAATTTTAAATAT [CACACA_site3131]", "gcPBM binding intensity (ln)": 9.65},
      {"sequence": "ACGTTTGATACACATAAAGTTTTCCTTTGAATGTAC [CACACA_negctrl_site106]", "gcPBM binding intensity (ln)": 9.26},
      {"sequence": "ACATATTCATATGGAAGTACGATAATGTAGTCATAT [XGTACX_site7080]", "gcPBM binding intensity (ln)": 9.37},
      {"sequence": "CTTTGCCTTAAAAAGGAACACACATGCTTTTTTTAG [CACACA_site8219]", "gcPBM binding intensity (ln)": 9.22},
      {"sequence": "AAAAGGAACAGACACACACACATATATAAATATGTA [CACACA_site7656]", "gcPBM binding intensity (ln)": 9.97},
      {"sequence": "GGGGGGAGGGTGAATACACACGTAATAATCATAAAC [CACACA_site8502]", "gcPBM binding intensity (ln)": 10.3},
      {"sequence": "AAAAAATACAAACACACACACACACCCATATATATA [CACACA_site3560]", "gcPBM binding intensity (ln)": 10.2},
      {"sequence": "TATATTTTCTATAGGTGTACTCCACATGCGGTGTTA [XGTACX_site7471]", "gcPBM binding intensity (ln)": 9.08},
      {"sequence": "ATAAAAAAAGGACACACACACATATATATATATATA [CACACA_site5662]", "gcPBM binding intensity (ln)": 9.93},
      {"sequence": "ATAATTAACAAATACACACACACACCCAGACAAAAA [CACACA_site4445]", "gcPBM binding intensity (ln)": 10.2},
      {"sequence": "TTTTTTTTTTTTAATTAACACACATAAATATATATA [CACACA_site9077]", "gcPBM binding intensity (ln)": 9.11},
      {"sequence": "GATGTGTAAATAAGGATATATAACAATCAACAAAAC [XGTACX_negctrl_site494]", "gcPBM binding intensity (ln)": 9.72},
      {"sequence": "ACCATATAAATAAACACACACACACGGATATAAATA [CACACA_site7157]", "gcPBM binding intensity (ln)": 10.1},
      {"sequence": "AAAAAATATATATTAACACACACACTAATAAAAAAA [CACACA_site8366]", "gcPBM binding intensity (ln)": 10},
      {"sequence": "TGTATTAATAAAAATACACACATCATATTATAGAAA [CACACA_site7629]", "gcPBM binding intensity (ln)": 9.49},
      {"sequence": "TTCATTCAAATTAACGTGCACATTATTAGTAAAAAC", "gcPBM binding intensity (ln)": 9.08},
      {"sequence": "ATTCTAAATATCAGTGCACACATTTCTACGCAAAGT [CACACA_site474]", "gcPBM binding intensity (ln)": 9.36},
      {"sequence": "CAAACATTTTAATGTACACACACCCACAGACAAACA [CACACA_site5522]", "gcPBM binding intensity (ln)": 9.78},
      {"sequence": "ATATATTATTTCTAGTGTACATACCCATATATAATA [XGTACX_site8902]", "gcPBM binding intensity (ln)": 9.46},
      {"sequence": "TGCACAAAATTATGCACACACCTAAAATTAATTTTT [CACACA_site5596]", "gcPBM binding intensity (ln)": 9.46},
      {"sequence": "ATAAATACATATAAAAGTACACACACACACATATAT [XGTACX_site1744]", "gcPBM binding intensity (ln)": 10.4},
      {"sequence": "AATATACATAACAAGGTGCAAAAAATATTGTTCATA [GTGCAC_site9499]", "gcPBM binding intensity (ln)": 9.5},
      {"sequence": "TGTGTAAGATCTTGGATGATGATAAGAATCTACTAG [CACACA_negctrl_site1167]", "gcPBM binding intensity (ln)": 9.11},
      {"sequence": "TATTTATTAAAACACACACACACACCCACAAAATAA [CACACA_site241]", "gcPBM binding intensity (ln)": 10.1},
      {"sequence": "TATATATATTGTTATTGTACACAAATATAGGAAATA [XGTACX_site7110]", "gcPBM binding intensity (ln)": 9.23}
    ]}
  ]
}
